Measured values published in PubChem BioAssay (NCI).
Where “and” joins values, the source holds several entries; their conditions need not be identical. Identical values can stand only once. Compounds without any hit were thinned out: in the full panel of roughly 83,000, 20% have a hit.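 Values shown are percent growth following 48 h exposure of cells in 96-well plates to a single concentration of compound; below 10 was considered active.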

Tests used:
Assay in all cases: NCI-60 one-dose screen, 48 h (100 = growth as untreated, 0 = no growth, -100 = all killed)
Conditions in all cases: 10 µM unless noted
SN12C renal = system: SN12C renal
UO-31 renal = system: UO-31 renal
TK-10 renal = system: TK-10 renal
ACHN renal = system: ACHN renal
A498 renal = system: A498 renal
CCRF-CEM leukemia = system: CCRF-CEM leukemia
MOLT-4 leukemia = system: MOLT-4 leukemia
SR leukemia = system: SR leukemia
OVCAR-8 ovarian = system: OVCAR-8 ovarian
OVCAR-5 ovarian = system: OVCAR-5 ovarian
OVCAR-4 ovarian = system: OVCAR-4 ovarian
SK-OV-3 ovarian = system: SK-OV-3 ovarian
IGROV1 ovarian = system: IGROV1 ovarian
OVCAR-3 ovarian = system: OVCAR-3 ovarian
HS 578T breast = system: HS 578T breast
NCI/ADR-RES ovarian = system: NCI/ADR-RES ovarian
CAKI-1 renal = system: CAKI-1 renal
EKVX NSCLC = system: EKVX NSCLC
RPMI-8226 leukemia = system: RPMI-8226 leukemia

Measured: growth

COCCNC(C)=O
inactive: SN12C renal 97.7% | UO-31 renal 98.2% | TK-10 renal 102% | ACHN renal 110% | A498 renal 89.6% | CCRF-CEM leukemia 113% | MOLT-4 leukemia 119% | SR leukemia 118% | OVCAR-8 ovarian 114% | OVCAR-5 ovarian 94.9% | OVCAR-4 ovarian 104% | SK-OV-3 ovarian 102% | IGROV1 ovarian 106% | OVCAR-3 ovarian 113% | HS 578T breast 106% | NCI/ADR-RES ovarian 120%

CCOC(=O)C1=C(C)NC(C)=C(C(=O)OCC)C1
inactive: SN12C renal 94.7% and 109% | UO-31 renal 98.9% and 90.4% | TK-10 renal 107% and 101% | ACHN renal 109% and 105% | CAKI-1 renal 113% and 97.6% | A498 renal 112% | CCRF-CEM leukemia 86.9% and 56% | MOLT-4 leukemia 134% and 101% | SR leukemia 101% and 105% | OVCAR-8 ovarian 121% and 96.9% | OVCAR-5 ovarian 104% and 92.4% | OVCAR-4 ovarian 101% and 90.2% | SK-OV-3 ovarian 105% and 112% | IGROV1 ovarian 100% and 112% | OVCAR-3 ovarian 102% and 114% | HS 578T breast 101% and 94% | NCI/ADR-RES ovarian 114% and 105%

O=P(O)(O)OC1C(OP(=O)(O)O)C(OP(=O)(O)O)C(OP(=O)(O)O)C(OP(=O)(O)O)C1OP(=O)(O)O.[Cu+2] (stereo not drawn)
inactive: EKVX NSCLC 126% | SN12C renal 87.4% | UO-31 renal 98.2% | TK-10 renal 118% | ACHN renal 99.7% | CAKI-1 renal 113% | A498 renal 85.3% | CCRF-CEM leukemia 101% | MOLT-4 leukemia 98.9% | SR leukemia 81.4% | RPMI-8226 leukemia 101% | OVCAR-8 ovarian 76.8% | OVCAR-5 ovarian 155% | OVCAR-4 ovarian 110% | SK-OV-3 ovarian 114% | IGROV1 ovarian 86.9% | OVCAR-3 ovarian 123% | HS 578T breast 92.4% | NCI/ADR-RES ovarian 97.3%

CC1NC(C)c2ccc3ccccc3c2O1 (stereo not drawn)
inactive: SN12C renal 99.1% | UO-31 renal 69.4% | TK-10 renal 110% | ACHN renal 98.3% | CAKI-1 renal 96.7% | A498 renal 84.8% | CCRF-CEM leukemia 97.9% | MOLT-4 leukemia 105% | SR leukemia 96.8% | RPMI-8226 leukemia 97.3% | OVCAR-8 ovarian 104% | OVCAR-5 ovarian 108% | OVCAR-4 ovarian 111% | SK-OV-3 ovarian 106% | IGROV1 ovarian 115% | OVCAR-3 ovarian 106% | HS 578T breast 108%

Nc1c(S(=O)(=O)O)cc(Br)c2c1C(=O)c1ccccc1C2=O
inactive: SN12C renal 107% and 112% | UO-31 renal 77.4% and 67.5% | TK-10 renal 102% and 110% | CAKI-1 renal 101% and 95% | A498 renal 114% and 96.6% | CCRF-CEM leukemia 98.3% | MOLT-4 leukemia 99.7% and 91.1% | SR leukemia 93.8% and 91.4% | RPMI-8226 leukemia 96.7% and 104% | OVCAR-8 ovarian 106% and 92.1% | OVCAR-5 ovarian 113% and 101% | OVCAR-4 ovarian 101% and 111% | SK-OV-3 ovarian 85.6% and 102% | IGROV1 ovarian 105% and 88.9% | OVCAR-3 ovarian 102% and 121% | HS 578T breast 112% and 94.3% | NCI/ADR-RES ovarian 108% and 115%

CCc1ccccc1-n1[nH]c(C)c(C=N)c1=O
inactive: EKVX NSCLC 104% | SN12C renal 106% | UO-31 renal 90% | TK-10 renal 103% | ACHN renal 105% | A498 renal 112% | CCRF-CEM leukemia 102% | MOLT-4 leukemia 117% | SR leukemia 94.8% | OVCAR-8 ovarian 118% | OVCAR-5 ovarian 110% | OVCAR-4 ovarian 114% | SK-OV-3 ovarian 119% | IGROV1 ovarian 112% | OVCAR-3 ovarian 124% | HS 578T breast 99.2% | NCI/ADR-RES ovarian 106%

C/C(CC(C)C)=N/NC(N)=S
inactive: SN12C renal 87.2% | UO-31 renal 62.1% | TK-10 renal 105% | ACHN renal 98.3% | CAKI-1 renal 104% | A498 renal 87.6% | CCRF-CEM leukemia 43.8% | MOLT-4 leukemia 52.1% | SR leukemia 90.9% | RPMI-8226 leukemia 73.7% | OVCAR-8 ovarian 69% | OVCAR-5 ovarian 114% | OVCAR-4 ovarian 72.2% | SK-OV-3 ovarian 105% | IGROV1 ovarian 97.4% | OVCAR-3 ovarian 48.1% | HS 578T breast 96.8% | NCI/ADR-RES ovarian 46.7%

COc1ccc(/C=N/NC(N)=S)cc1
inactive: EKVX NSCLC 64.1% | SN12C renal 96.1% | UO-31 renal 76.4% | CAKI-1 renal 93.3% | A498 renal 73.4% | CCRF-CEM leukemia 69.1% | MOLT-4 leukemia 136% | SR leukemia 107% | RPMI-8226 leukemia 88.9% | OVCAR-8 ovarian 100% | OVCAR-5 ovarian 93.7% | OVCAR-4 ovarian 89.8% | SK-OV-3 ovarian 106% | IGROV1 ovarian 76.9% | OVCAR-3 ovarian 111% | HS 578T breast 101% | NCI/ADR-RES ovarian 96.7%
